HCV inh: qHTS Assay for Inhibitors of Hepatitis C Virus (HCV) | actives 3.4% (n = 340,000) | AID 651820, 2012 | Potency, µM (top dose mostly 41.8 µM), inactives show at the highest dose activity change, negative = inhibition, most hits filed as inhibitors | Huh7.5.1 HCVcc-Cre infection, luciferase reporter, 44 h; active means well fitted inhibition curve with a large enough effect; inconclusive means small, poorly fitted or top-dose-only effect, or another doubt; inactive means no such curve, though single readings can be large or run the other way; further: potency means the concentration at half of the fitted maximal effect
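1,000 cells/well; 4 h culture; + compound; + HCVcc-Cre (~0.5 moi); 44 h; luciferase substrate, RT 15 min; read 15 sec.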
VACV Venus inh: qHTS for Stage-Specific Inhibitors of Vaccinia Orthopoxvirus: Venus Reporter Primary qHTS; actives 0.46% (n = 330,000); Vaccinia virus Venus reporter expression, fluorescence; AID 720580, 2013; Potency, µM (series often up to 36.5 µM), for the others: top-dose activity change, negative = inhibition, actives largely listed as inhibitors; calls by dose curve; tested in A549 cells; further: potency means the concentration at half of the fitted maximal effect; nearly all actives have a fitted effect of over 30% in size
Vaccinia mCherry: qHTS for Stage-Specific Inhibitors of Vaccinia Orthopoxvirus: mCherry Reporter Primary qHTS; actives 0.63% (n = 310,000); Potency, µM (series often up to 36.5 µM), for the others: at the highest dose activity change, negative = inhibition, most hits filed as inhibitors; Vaccinia virus mCherry reporter infection, fluorescence; AID 720579, 2013; calls by dose curve; tested in A549 cells; further: potency means the concentration at half of the fitted maximal effect; nearly all actives have a fitted effect of over 35% in size
FMDV inh: High Throughput Screening for Foot and Mouth Disease Virus Antivirals. Potency, µM (top dose mostly 57.9 µM), for inactives: at the top dose activity change, negative = inhibition, hits mostly inhibitors. actives 1.2% (n = 410,000). FMDV antiviral cell-based qHTS. AID 1159524, 2015; calls by dose curve; tested in HEK293T cells; further: read-out not given here; potency means the concentration at half of the fitted maximal effect; nearly all actives have a fitted effect of over 45% in size
HCMV inh: qHTS Assay for inhibitors of the human cytomegalovirus (HCMV) | AID 1259415, 2018 | HFF cells, HCMV-luciferase reporter, 72 h; active compounds read low | activity change, negative = inhibition, % at 57.5 µM | actives 4.5% (n = 410,000); in the data active means activity change below about -60%; inconclusive means no clear call, values can overlap the other calls; inactive means above about -39%
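Compounds were evaluated in HFFs infected with an HCMV luciferase reporter virus (MOI 1 PFU/cell). Luciferase in lysates collected 72 h post infection served as the replication measure.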
Starred values were filed as active, the others as inactive; i = inactive; ? = inconclusive; . = not tested or not shown; + = active, no number; ! = not active in a repeat; [ ] = another dose, or the depositor's remark. Sampled rows, rich in hits. Any-hit rate of the full collection: about 7.3%. On the % scale 0 is the no-effect control and ±100 the full control effect.

SMILES	HCV inh	VACV Venus inh	Vaccinia mCherry	FMDV inh	HCMV inh
c1ccc(Nc2nc(-c3ccccn3)cs2)cc1	?	-27%	-29%	32%	143
CCOC1(c2ccccc2)CC1C(=O)N/N=C/c1cccc([N+](=O)[O-])c1 (centres undefined)	11µM*	.	.	?	-38
Cc1[nH]n(-c2ccccc2)c(=O)c1/C=N/NC(=O)c1cccc([N+](=O)[O-])c1	2%	-8%	.	0%	-104*
Cc1cc(N2CCOCC2)ccc1/C=C1\NC(=O)N(Cc2ccccc2F)C1=O	4µM*	.	.	-7%	-5
COc1ccc(CCNC(=O)C2CC(=O)N(c3ccc(C(C)(C)C)cc3)C2)cc1OC (centres undefined)	-28%	.	.	-7%	-94*
Cc1csc(NC(=O)CSc2ncc(-c3ccccc3)[nH]2)n1	14%	-3%	i	2%	-98*
CC1(C)C=Cc2cc3ccc(=O)oc3cc2O1	-7%	-25%	-22%	29%	-30
CCN(CC)S(=O)(=O)c1ccc(=O)n(CC(=O)N2CCCc3cc(C)ccc32)c1	?	.	.	-31%	?
CCOC(=O)[C@]12CCCC=C1N(Cc1cccc3ccccc13)C(=O)[C@H](CC(=O)N1CCC(c3ccccc3)CC1)C2	.	-15%	2%	-20%	3
COc1cccc(C(=O)N2CCc3c([nH]c4ccccc34)C2c2ccc(SC)cc2)c1 (centres undefined)	.	-7%	-16%	-14%	-64*
CCOC(=O)c1[nH]c2ccc(OC)cc2c1NC(=S)N1CCN(c2ccc(F)cc2)CC1	-12%	-16%	-11%	-21%	-21
CC(=C/c1ccccc1)/C=N/NC(=O)c1nnn(-c2nonc2N)c1CN1CCC(C)CC1	?	-13%	-21%	12%	-15
COc1ccc(C(=O)Cn2nc(CNc3ccc(Br)cc3)[n+]3c2CCCCC3)cc1	-2%	-8%	-6%	-16%	-60*
Cc1ccc(S(=O)(=O)Nc2ccc3ccccc3c2)cc1	-5%	?	?	36%	-19
CCOC(=O)c1c(CSc2ccc(C)cc2)oc2ccc(O)cc12	14%	?	-16%	22µM*	-37
CC(C)C[C@@H]1CN(CCCC[C@H]2CNC(=O)C(=O)N2CCC2CCCCC2)C(=O)C(=O)N1CCC1CCCCC1	.	?	?	?	-15
Cc1cc(C)cc(OCc2nc3ncc(Br)cc3[nH]2)c1	?	-28%	?	-21%	-63*
CSc1oc(-c2ccc(F)cc2)nc1S(=O)(=O)c1ccc(Br)cc1	.	-13%	-16%	-21%	-2
COc1ccc(-c2cc3nc[nH]c(=O)c3s2)cc1	-15%	-10%	-19%	12%	146
COc1cc(/C=C(/C#N)c2nc3ccccc3[nH]2)ccc1Oc1ncccc1[N+](=O)[O-]	2.5µM*	-28%	?	3%	?
CN(C)c1ccc(CN(C(=O)/C=C/c2ccco2)C2CCS(=O)(=O)C2)cc1 (centres undefined)	?	-10%	-16%	-18%	4
O=C(Nc1cnn(Cc2ccc(F)cc2)c1)c1cc(-c2cccs2)on1	8.9µM*	.	.	-5%	16
N/C(=N\OC(=O)c1ccc2ccccc2c1)c1ccccc1Cl	?	.	.	34%	99
Cn1c(SCC2CCCO2)nnc1C1CCN(Cc2ccc(-c3cccc(Cl)c3)o2)CC1 (centres undefined)	.	-15%	i	-10%	.
COc1ccccc1-c1cc(C(F)(F)F)nc(S(=O)(=O)CCCC(=O)N2CCOCC2)n1	?	?	?	22µM*	-104*
SMILES	HCV inh	VACV Venus inh	Vaccinia mCherry	FMDV inh	HCMV inh
CCc1nc2c(OCc3cccc(Cl)c3)cccn2c1N(C)C(=O)CC(C)C	.	-7%	i	-30%	?
Cc1cccc(CNc2ncncc2-c2ccccc2CN(C)C)c1	.	.	.	-21%	.
COc1ccc(Cl)cc1Nc1nc(-c2cccnc2)cs1	13µM*	-9%	?	-9%	-38
O=C(CSCc1ccc(F)cc1)N1CCc2c([nH]c3ccccc23)C1c1ccc(F)cc1 (centres undefined)	.	-24%	-25%	-27%	23
COc1ccc(NC(=O)Cn2cc(C(=O)c3ccco3)c3ccccc32)cc1	3.5µM*	-14%	-24%	5%	-2
O=C(C[N+]1(CCO)CCOCC1)c1ccc2ccccc2c1	.	-10%	33%	.	.
COCCn1c(SCc2cccc([N+](=O)[O-])c2)nc2ccccc2c1=O	11µM*	-6%	?	?	?
Cc1ccc(NS(=O)(=O)c2c(C)nc3sccn3c2=O)c(Cl)c1	.	-16%	?	19%	8
CC1CCN(CCCNC(=O)c2cn(C)c3ccc(S(=O)(=O)N4CCCC4)cc3c2=O)CC1	9%	.	.	3%	-108*
COc1ccc(C(=O)C(CCCCC(CN(C)C)C(=O)c2ccc(OC)cc2)CN(C)C)cc1 (centres undefined)	3.5µM*	-26%	-15%	-9%	?
CN(Cc1cccc(-c2ccncc2)c1)C(=O)Oc1ccc([N+](=O)[O-])cc1	.	-16%	15%	22µM*	.
COc1ccc(/C=C2\Sc3ccc(C(=O)NCc4cccnc4)cc3N(C)C2=O)cc1OC	8.9µM*	-13%	i	?	-27
Cc1ccc(O)c(NC(=O)CCS(=O)(=O)c2nc(-c3cccs3)cc(C(F)(F)F)n2)c1	.	-7%[7.34 µM]	-14%[7.34 µM]	?	-100*
Cc1ccc(NC(=O)c2ccc(=O)[nH]n2)cc1S(=O)(=O)Nc1ccc(SC(F)F)cc1	3.2µM*	.	.	35%	0
Cc1ccc2[nH]cc(C(c3ccccc3)c3ccc(C)s3)c2c1 (centres undefined)	.	-16%	-9%	?	-100*
Cc1ccc(NC(=O)Cn2cc(S(=O)(=O)c3ccc(C)cc3)c(=O)c3cc4c(cc32)OCO4)cc1	.	-12%	-9%	-2%	-2
CC1CCCN(S(=O)(=O)c2cc(C(=O)NCCc3ccc(S(N)(=O)=O)cc3)ccc2Cl)C1 (centres undefined)	7.9µM*	.	.	18µM*	?
Cn1c(N)c(C(=O)NCc2ccccc2Cl)sc1=S	-10%	-23%	.	0%	5
COC(=O)Cc1c(O)ccn(CCc2c[nH]c3ccc(OC)cc23)c1=O	7%	5%	i	0%	-73*
COc1cccc(C(C)(O)c2nc(-c3ccc(Cl)cc3)cs2)c1 (centres undefined)	.	-15%	i	-11%	11
CCN(CC)S(=O)(=O)c1ccc(C(=O)Nc2ccc(Cc3ccncc3)cc2)cc1	3.2µM*	-23%	i	?	-87*
